Screening data from PubChem BioAssay.
S-ASM inh – human S-ASM enzyme inhibition | P17405 | placental ASM, HMU-PC fluorogenic substrate, 60 min | Potency, µM (doses to about 57.5 µM), usual class: inhibitors | 0.006% of 340,000 active
Target sequence (P17405 47-631 limits assumed): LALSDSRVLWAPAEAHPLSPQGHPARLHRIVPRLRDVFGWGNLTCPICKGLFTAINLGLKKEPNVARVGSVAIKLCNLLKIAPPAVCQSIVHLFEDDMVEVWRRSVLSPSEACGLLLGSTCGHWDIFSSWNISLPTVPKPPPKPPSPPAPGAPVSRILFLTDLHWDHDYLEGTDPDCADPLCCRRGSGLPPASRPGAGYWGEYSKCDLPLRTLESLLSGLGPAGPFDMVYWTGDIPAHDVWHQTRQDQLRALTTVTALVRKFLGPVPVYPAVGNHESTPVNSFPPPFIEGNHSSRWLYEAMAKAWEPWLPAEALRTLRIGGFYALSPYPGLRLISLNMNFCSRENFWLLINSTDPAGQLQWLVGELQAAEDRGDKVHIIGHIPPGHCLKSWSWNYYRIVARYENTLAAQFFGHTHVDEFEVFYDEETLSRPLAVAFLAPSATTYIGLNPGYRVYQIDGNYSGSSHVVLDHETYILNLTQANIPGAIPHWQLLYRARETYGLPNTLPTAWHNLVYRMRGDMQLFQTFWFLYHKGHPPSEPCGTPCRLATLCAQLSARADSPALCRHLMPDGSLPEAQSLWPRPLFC
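qHTS format. ASM enzyme prepared from human placenta hydrolyses the fluorogenic substrate HMU-PC0 (9 uM final) over 60 min at 37 °C after a 10 min compound preincubation.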
KB-3-1 cytotox – KB-3-1 parental cell cytotoxicity; KB-3-1 viability, CellTiter-Glo ATP luminescence, 72 h; 1.4% of 400,000 active; Potency, µM (highest dose often 46.1 µM), most hits filed as cytotoxic; further: nearly all actives have a fitted effect of over 60% in size
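Screening of KB-3-1 cells (DMEM, 10% FBS, phenol-red free) ran from lowest to highest compound concentration; after 72 h at 37 °C viability was read luminescently and curves fitted.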
MCF10A rereplic – DNA re-replication induction in MCF 10a cells. 2.9% of 350,000 active. Potency, µM (titrated, usually from 46.1 µM), hits mostly activators. AID 624296. MCF 10A DNA re-replication, Hoechst nuclear intensity, 48 h; further: nearly all actives have a fitted effect of over 50% in size
Giardia killer – kills Giardia lamblia; activity change, % at 7.66 µM, hits read low; Giardia lamblia trophozoite viability; 0.15% of 340,000 active; in the data active means activity change below about -80%; inconclusive means between about -30% and that limit;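 further: parasites exposed to compound for two days anaerobically before the ATP read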
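Media and compound were dispensed first, then trophozoites at 100 cells/well; plates sat 48 hrs at 37 deg C without oxygen before ATP luminescence reagent was added and read after 15-30 min at room temperature.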
SW480 rereplic – induces DNA re-replication in SW480 colon adenocarcinoma cells | 1.8% of 340,000 active | SW480 DNA re-replication, Hoechst DNA content imaging, 48 h | AID 624297 | Potency, µM (series often up to 46.1 µM), actives largely listed as activators; further: nearly all actives have a fitted effect of over 55% in size
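Quantitative HTS format with DMSO vehicle controls; 48 hr drug incubation at 37 C, then 40 min Hoechst staining and scanning imager measurement at 405 nm excitation.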
KB-V1 MDR tox – kills drug-selected multidrug resistant KB-V1 cells; KB-V1 MDR cells viability, CellTiter-Glo, 72 h; Potency, µM (titrated, usually from 46.1 µM), hits mostly cytotoxic; 3.4% of 400,000 active; AID 1347076; further: nearly all actives have a fitted effect of over 60% in size
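Compound-treated KB-V1 multidrug-resistant cells, 72 h, 37 degrees C; viability by CellTiter-Glo. Fitted qHTS curves give the values.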
Each line names hits and unclear results; the compound was inactive in the other large screens. An excerpt weighted towards active compounds, which were near 6.9% of everything screened. Unless noted, the call rests on the fitted dose curve; in most records, active means well fitted curve in the direction sought with a large enough effect; inconclusive means small, poorly fitted or top-dose-only effect, or another doubt; inactive means no such curve, though single readings can be large; an effect the other way counts as inactive or inconclusive.

C(COC1CC2CC1C1C2CC2OC21)OC1CC2CC1C1C2CC2OC21 (configuration not stated)	MCF10A rereplic inconclusive, KB-V1 MDR tox 21µM
O=C(Nc1ccc(-c2nc3ccccc3o2)cc1)c1ccc(N2C(=O)C3C4C=CC(C4)C3C2=O)cc1 (configuration not stated)	MCF10A rereplic inconclusive, KB-V1 MDR tox 4.1µM
O=c1[nH]c(-c2ccc(-c3cccc(Cl)c3)o2)nc2ccccc12	MCF10A rereplic 10µM, Giardia killer inconclusive
OC(COc1cccc2ccccc12)CN1CCN(c2cccc(Cl)c2)CC1 (configuration not stated)	MCF10A rereplic 26µM
O=C(Nc1ccccc1)c1ccc(-c2ccc(Br)cc2)o1	MCF10A rereplic 20.6µM, SW480 rereplic inconclusive
CC(C)(C)c1ccc(OCCCNC2CCCC2)cc1	KB-3-1 cytotox inconclusive, MCF10A rereplic 16µM, SW480 rereplic inconclusive, KB-V1 MDR tox inconclusive
Cn1c(=O)c2c(nc(N3CCN(c4ccccn4)CC3)n2Cc2ccc(Cl)cc2Cl)n(C)c1=O	KB-V1 MDR tox 0.651µM
CCOC(=O)c1c(NC(=O)/C=C/c2ccc(OCC)c(OC)c2)sc2c1CCC2	none (no result: S-ASM inh, MCF10A rereplic, Giardia killer, SW480 rereplic)
CC(=O)Nc1ccc(S(=O)(=O)NCC2CCC(C(=O)NCCC3=CCCCC3)CC2)cc1 (configuration not stated)	none
CSCC[C@H](NC(=O)C1CCN(S(=O)(=O)c2ccc(C)cc2C)CC1)c1nc2ccccc2[nH]1	KB-V1 MDR tox 23µM
O=C(NC1CCCC1)c1c[nH]c2ccc(S(=O)(=O)Nc3cccc(C(F)(F)F)c3)cc2c1=O	none (no result: S-ASM inh, MCF10A rereplic, Giardia killer, SW480 rereplic)
COc1ccc(C(=O)Nc2ncnc3nc[nH]c23)cc1	none (no result: S-ASM inh, MCF10A rereplic, Giardia killer, SW480 rereplic)
CCOc1ccc(-c2[nH]ncc2-c2ccccc2)c(O)c1	none
CC1(C)Cc2c(c(N3CCOCC3)nc3sc(C(N)=O)c(N)c23)CO1	none
CCOC(=O)Cn1c(=N)n(Cc2ccc(C(C)(C)C)cc2)c2ccccc21	none (no result: S-ASM inh, MCF10A rereplic, Giardia killer, SW480 rereplic)
CCOC1=C2CN(S(=O)(=O)c3ccc(C)cc3)C(c3ccc(C)cc3)CC2N(S(=O)(=O)c2ccc(C)cc2)C(c2ccccc2)C1 (configuration not stated)	KB-3-1 cytotox 3.3µM, KB-V1 MDR tox inconclusive (no result: S-ASM inh, MCF10A rereplic, Giardia killer, SW480 rereplic)
CC(C)c1noc(-c2ccccc2OCC(=O)Nc2ccc([N+](=O)[O-])cc2)n1	none (no result: S-ASM inh, MCF10A rereplic, Giardia killer, SW480 rereplic)
Cc1c(C)n(Cc2ccc(F)cc2)c2ccc(C(=O)NCc3ccco3)cc12	KB-3-1 cytotox inconclusive (no result: S-ASM inh, MCF10A rereplic, Giardia killer, SW480 rereplic)
CCN(CC)c1ccc2cc(C(=O)NNC(=O)c3ccc(S(=O)(=O)N4CCCCC4)cc3)c(=O)oc2c1	MCF10A rereplic inconclusive, SW480 rereplic 2.9µM, KB-V1 MDR tox 2.6µM
COc1ccc(C=NNc2ccc([N+](=O)[O-])cc2S(=O)(=O)Nc2ccccc2C(=O)O)cc1OC	MCF10A rereplic 18µM
Cc1noc(/C=C/N(C)C)c1S(=O)(=O)N1CCCC(C(=O)Nc2ccccc2F)C1 (configuration not stated)	MCF10A rereplic 23.1µM, SW480 rereplic inconclusive
COc1cc2c(=O)n(Cc3ccccc3)c(=O)n(CC(=O)Nc3cc(C(F)(F)F)ccc3Cl)c2cc1OC	none (no result: S-ASM inh, MCF10A rereplic, Giardia killer, SW480 rereplic)
Oc1c(Cl)cc(Cl)cc1CNc1nccs1	none
Cc1ccc(NC(=O)C(C)Sc2nc(=O)cc(N)n2-c2cccc(C)c2)cc1 (configuration not stated)	none (no result: S-ASM inh, MCF10A rereplic, Giardia killer, SW480 rereplic)
C=CCN=C1CCCc2c1[nH]c1ccc(C)cc21	KB-3-1 cytotox 6.5µM, KB-V1 MDR tox 3.3µM
Cc1ccc2nc(NCCO)nc(-c3ccccc3)c2c1	MCF10A rereplic inconclusive, SW480 rereplic inconclusive, KB-V1 MDR tox 12µM
C[C@H](CO)N1C[C@H](C)[C@@H](CN(C)S(=O)(=O)c2ccc(F)cc2)Oc2ccc(NC(=O)C3CCCCC3)cc2C1=O	none
CC(O)C(NS(=O)(=O)c1ccc(Cl)cc1)C(=O)OCC(=O)c1c[nH]c2ccccc12 (configuration not stated)	none
CCCCCCCCC/C(=N\O)c1ccccn1	KB-3-1 cytotox inconclusive, MCF10A rereplic 14.6µM, SW480 rereplic inconclusive
CCS(=O)(=O)c1ccc(O)c(NC(=O)COc2ccccc2)c1	none
Cc1cccc(N(C(=O)c2nsc(Cl)c2Cl)C(C(=O)NC2CCCC2)c2ccc(O)cc2)c1C (configuration not stated)	KB-3-1 cytotox inconclusive, SW480 rereplic inconclusive, KB-V1 MDR tox 21µM
COc1ccc(Cn2c(=O)cc(N)n(-c3ccccc3C)c2=O)cc1	KB-3-1 cytotox inconclusive, MCF10A rereplic inconclusive, SW480 rereplic 15µM
CCOc1ccccc1OCCCC(=O)NNC(=O)c1nn(C)c(=O)c2ccccc12	KB-V1 MDR tox 23µM
CCC(CO)[n+]1c(C)cc(/C=C2\Sc3ccccc3N2Cc2ccccc2)cc1C (configuration not stated)	S-ASM inh inconclusive, KB-3-1 cytotox 1.6µM, MCF10A rereplic inconclusive, SW480 rereplic inconclusive
CC(=O)Nc1nnc(CCS(=O)(=O)c2ccc(C)cc2)s1	none
Cc1ccc(NNC(=O)c2ccno2)cc1C	KB-3-1 cytotox 16µM
Cc1cccc(C)c1NC(=O)c1ccc([N+](=O)[O-])s1	MCF10A rereplic inconclusive, Giardia killer inconclusive, SW480 rereplic inconclusive, KB-V1 MDR tox inconclusive
O=C(NNc1ccccc1C(F)(F)F)c1sccc1Cl	none (no result: S-ASM inh, KB-3-1 cytotox, MCF10A rereplic, SW480 rereplic, KB-V1 MDR tox)
COc1cccc(N2CCN(C(=O)c3cn(Cc4ccccc4)nc3-c3cccnc3)CC2)c1	KB-3-1 cytotox 1.84µM, MCF10A rereplic 5.17µM, Giardia killer inconclusive, SW480 rereplic 4.11µM, KB-V1 MDR tox inconclusive
CCc1ccc(N=C2NC(=O)CS2)cc1	KB-V1 MDR tox inconclusive
Cc1ccc(NC(=O)c2ccc(S(=O)(=O)N3CCC(C)CC3)cc2)nc1	KB-3-1 cytotox 26µM, KB-V1 MDR tox inconclusive
CCn1c(=O)c2sccc2n2c(CCC(=O)Nc3ccc(F)cc3)nnc12	none (no result: S-ASM inh, MCF10A rereplic, Giardia killer, SW480 rereplic)
COc1ccc(-c2noc(CCCC(=O)N3CCN(c4cc(C)ccc4C)CC3)n2)cc1	MCF10A rereplic 13µM
CCCS(=O)(=O)Nc1cccc(-c2ccc3nnc(C)n3n2)c1	SW480 rereplic 18.4µM
CCOC(=O)Cc1nnc2c(Nc3ccc(Cl)cc3)nc3nonc3n12	KB-3-1 cytotox inconclusive, MCF10A rereplic 13µM, KB-V1 MDR tox inconclusive
CSc1ccc(CCNC(=O)Cn2ccc3cc(S(=O)(=O)N4CCCCCC4)ccc32)cc1	none (no result: S-ASM inh, MCF10A rereplic, Giardia killer, SW480 rereplic)
COc1cccc(C(NC(=O)c2ccccc2F)NC(=O)c2ccccc2F)c1	none
C[C@H](CO)N1C[C@H](C)[C@@H](CN(C)C)Oc2c(NS(=O)(=O)c3cn(C)cn3)cccc2C1=O	SW480 rereplic 0.92µM
